# In PubChem BioAssay (NCATS):
# “And” between values parts separate entries of the source, which are not always exact repeats. Equal entries are not always repeated. Inconclusive results are not listed. Some structures have more than one record in an assay (separate samples or runs), and their calls can disagree. The source made the active and inactive calls. Unless noted, the call rests on the fitted dose curve; in most records, active means well fitted curve in the direction sought with a large enough effect; inconclusive means small, poorly fitted or top-dose-only effect, or another doubt; inactive means no such curve, though single readings can be large; an effect the other way counts as inactive or inconclusive.
# Columns and labels:
# [1] = biological target: Cytochrome P450 2C9 (Homo sapiens) (UniProt P11712); test: Cytochrome P450 family 2 subfamily C member 9 (CYP2C9) small molecule antagonists: luciferase biochemical (cell-free) qHTS assay (AID 1645842; active means well fitted curve in the direction sought with a large enough effect in the repeat runs; an effect the other way counts as inactive or inconclusive; further: nearly all actives have a fitted effect of over 55% in size; further: potency means the concentration at half of the fitted maximal effect)
# Sequence of Cytochrome P450 2C9 (Homo sapiens) (P11712 whole entry, looked up): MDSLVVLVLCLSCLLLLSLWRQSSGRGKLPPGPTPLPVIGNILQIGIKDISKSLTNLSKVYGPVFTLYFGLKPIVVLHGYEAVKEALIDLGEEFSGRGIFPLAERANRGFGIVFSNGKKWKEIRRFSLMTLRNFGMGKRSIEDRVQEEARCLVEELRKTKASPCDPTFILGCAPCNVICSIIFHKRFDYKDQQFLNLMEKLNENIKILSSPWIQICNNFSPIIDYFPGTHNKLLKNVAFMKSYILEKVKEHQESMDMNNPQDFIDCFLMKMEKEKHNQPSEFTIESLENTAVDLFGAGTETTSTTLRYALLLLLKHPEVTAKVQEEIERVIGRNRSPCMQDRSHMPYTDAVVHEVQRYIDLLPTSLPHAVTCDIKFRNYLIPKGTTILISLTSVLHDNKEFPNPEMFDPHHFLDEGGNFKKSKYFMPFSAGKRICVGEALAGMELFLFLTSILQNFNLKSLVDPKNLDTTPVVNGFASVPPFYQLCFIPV
# In short: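 Luminescence, after 20 min with luciferin detection reagent, reflected CYP2C9 turnover during a 1 h NADPH-driven reaction at 37C. Enzyme-substrate mix contained 0.4% bovine serum albumin and was preincubated with compound 10 min at room temperature.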
# [2] = Primary qHTS for inhibitors of nuclear receptor binding SET domain protein 2 (NSD2) in an isogenic RCH-ACV NSD2 p.E1099K mutant (9B) (AID 1645876); further: nearly all actives have a fitted effect of over 70% in size; further: potency means the concentration at half of the fitted maximal effect
# [3] = Primary qHTS for inhibitors of nuclear receptor binding SET domain protein 2 (NSD2) in an RCH-ACV wild type WT cells (2C) (AID 1645877); further: nearly all actives have a fitted effect of over 70% in size; further: potency means the concentration at half of the fitted maximal effect
# [4] = biological target: N-terminal Xaa-Pro-Lys N-methyltransferase 1 (Homo sapiens) (UniProt Q9BV86); test: Confirmatory qHTS for Inhibitors of N-terminal methyltransferase 1 (NTMT1): MTaseGlo Assay (AID 1645874); further: nearly all actives have a fitted effect of over 65% in size; further: potency means the concentration at half of the fitted maximal effect
# Sequence of N-terminal Xaa-Pro-Lys N-methyltransferase 1 (Homo sapiens) (Q9BV86 whole entry, looked up): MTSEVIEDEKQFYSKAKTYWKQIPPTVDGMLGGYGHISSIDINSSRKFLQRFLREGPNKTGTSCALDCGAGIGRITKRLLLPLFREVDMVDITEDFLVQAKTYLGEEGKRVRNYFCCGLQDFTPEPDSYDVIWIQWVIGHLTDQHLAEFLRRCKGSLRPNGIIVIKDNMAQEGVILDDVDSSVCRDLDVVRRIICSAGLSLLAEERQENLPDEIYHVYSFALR
# Text: Assay Submitter (PI): Rong Huang Ph.D.
# Purdue University, West Lafayette, IN 47907
# The N-terminal methytransferase 1 is the first methyltransferase that methylates protein alpha-N-amines and plays an important role in regulating cell mitosis, chromatin interactions and DNA repair. It is observed to be over-expressed in various cancer patient tissues like malignant melanoma and colorectal cancer tissues. Knockdown of NTMT1 in cancer cells causes cell mitotic defects and enhances sensitivity to DNA damaging chemotherapeutics. […] These critical cellular processes in which NTMT1 is implicated, coupled with emerging links to cellular dysfunction, strengthen the inference that NTMT1 is a compelling novel anticancer target. Progress have been made in understanding the molecular properties of NTMT1 and the biological consequences of protein alpha-N-terminal methylation, but there are no specific small molecule probes available for NTMT1 to fully characterize its MTase activity. To address this unmet need, a panel of assay is created and established to enable quantitative high-throughput screening (qHTS) for novel, potent, and selective small molecule NTMT1 inhibitors. Two orthogonal qHTS that use different reagents (ThioGlo vs. MTaseGlo) are developed for primary robotic screening against the NCATS chemical library of more than 400,000 small molecules. Identified inhibitors are reacquired, validated, and further characterized.
# MTaseGlo Assay is a luminescence screen that measure the activity of methyltransferases based on the reaction product S-adenosyl homocysteine (SAH). The substrate SAM is converted to SAH upon enzyme activation. MTase-Glo reagent and detection solution convert SAH to ATP and measure the light from the luciferase reaction.
# Materials: NTMT1 enzyme, substrate SPKRIA, control peptide RCC1-6 is provided by the Huang laboratory.
# SEQUENCE No. (e.g., 1, 2, 3, etc.); […] (e.g., Cells, Incubation, Reagent, etc.); VALUE; DESCRIPTION
# 1; Enzyme; 3 uL; Dispense enzyme mixture (final concentrations of 125 nM NTMT1 and 100 uM SAM) into Greiner 1536-well white / solid bottom assay plate (Greiner Bio One, Monroe, NC).
# 2; Compounds; 23 nL; Compounds and controls were transferred via a Kalypsys Pin Tool (Wako USA) equipped with a 1536-slotted pin array (Wako Automation, Richmond, VA)
# 3; Incubation; 15 min; Incubate at room temperature
# 4; Substrate; 1 uL; Dispense 1 uL of substrate at final concentration of 1 uM. Buffer solution was dispensed in control wells. The assay plate was covered with metal lids.
# 5; Incubation; 30 min; Incubate at room temperature, protected from lights.
# 6; Reagent; 1 uL; Dispensed 5x MTase-Glo detection reagent (R) into the assay plate. The plate was covered with metal lids.
# 7; Incubation; 30 min; Incubate the assay plates at room temperature in the dark to allow for SAH to be converted to ADP.
# 8; Reagent; 5 uL; Dispense 5 uL of 1x MTase-Glo Detection Solution (R) to allow for ADP to be converted to ATP which was then detected with a luciferase reaction.
# 9; Centrifuge; 15 sec; Centrifuge the assay plate for 15 seconds at 1000 RPM.
# 10; Incubation; 30 min; Assay plates were incubation at room temperature in the dark.
# 11; Detection; Luminescence; Plates were read on ViewLux detector (PerkinElmer). Data were normalized to no-enzyme (0% activity) and no-inhibitor (DMSO; 100%) controls, and the resulting percent inhibition data were fitted to a 4-parameter Hill equation using GraphPad Prism.
# [5] = biological target: Catechol O-methyltransferase (Homo sapiens) (UniProt P21964); test: Confirmatory Screen for Target Class Profiling of Small Molecule Inhibitors of Methyltransferases (AID 1745852); conditions: MTase-Glo luminescence, SAH detection, recombinant enzyme; measured here: COMT max response; stronger effect = lower value
# Sequence of Catechol O-methyltransferase (Homo sapiens) (P21964 whole entry, looked up): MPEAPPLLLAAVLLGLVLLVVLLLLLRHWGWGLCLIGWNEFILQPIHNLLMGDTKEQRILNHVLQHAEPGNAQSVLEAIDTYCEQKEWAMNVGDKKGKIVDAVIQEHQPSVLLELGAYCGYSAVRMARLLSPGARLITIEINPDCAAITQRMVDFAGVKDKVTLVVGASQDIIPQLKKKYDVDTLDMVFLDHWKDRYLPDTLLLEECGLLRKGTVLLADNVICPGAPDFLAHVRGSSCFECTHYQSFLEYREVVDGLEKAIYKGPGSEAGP
# Papain (Carica papaya) = Papain (Carica papaya) (UniProt P00784); test: Primary qHTS assay for inhibitors of the protease papain (AID 1645873);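 further: papain turnover of Z-FR-AMC read as the AMC fluorescence gain over 10 min; series mostly up to about 50 µM; on the % scale 0 is the no-effect control and ±100 the full control effect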
# Sequence of Papain (Carica papaya) (P00784 whole entry, looked up): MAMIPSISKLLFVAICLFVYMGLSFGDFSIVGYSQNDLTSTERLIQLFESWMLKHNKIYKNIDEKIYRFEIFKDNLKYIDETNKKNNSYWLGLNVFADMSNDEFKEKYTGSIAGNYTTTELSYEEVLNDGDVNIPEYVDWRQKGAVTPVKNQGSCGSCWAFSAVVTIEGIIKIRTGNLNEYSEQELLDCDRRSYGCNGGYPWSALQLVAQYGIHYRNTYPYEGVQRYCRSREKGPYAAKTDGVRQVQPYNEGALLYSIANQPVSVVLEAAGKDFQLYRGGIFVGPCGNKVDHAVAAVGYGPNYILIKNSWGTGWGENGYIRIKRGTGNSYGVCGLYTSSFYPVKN
structure (smiles),measurement,setting,value
CN[C@@H](C)C(=O)N[C@H]1CN(C(=O)CC(C)C)CC[C@H]2CC[C@@H](C(=O)NC(c3ccccc3)c3ccccc3)N2C1=O,Potency,[1],inactive
same,Potency,[2],inactive
CS(=O)c1ccc(-c2nc(-c3ccc(F)cc3)c(-c3ccncc3)[nH]2)cc1 (stereo not given),Potency,[1],0.952 µM (active)
same,Potency,[2],18.6 µM (active)
COCCOC(=O)C1=C(C)NC2=C(C(=O)CC(c3ccccc3OC)C2)C1c1cccc(O)c1 (stereo not given),Potency,[1],1.69 µM (active)
same,Potency,[2],4.68 µM (active) and 3.65 µM (active)
CCn1c(C(=O)N(C2CC2)C2CC2)cc2c3c(ncn3C)c(Nc3cc(C)n(C)n3)nc21,Potency,[1],7.56 µM (active)
same,Potency,[2],11.5 µM (active) and 16.6 µM (active)
O=C(O)c1cc(-c2ccccc2)nc2ccccc12,Potency,[1],27 µM (active) and inactive
same,Potency,[2],inactive
same,Potency,[3],inactive
COc1ccc2c(Oc3ccc(NC(=O)c4c(C)n(CC(C)(C)O)n(-c5ccccc5)c4=O)nc3)ccnc2c1,Potency,[1],19 µM (active)
same,Potency,[2],inactive
NC(=O)c1cccc(-c2cc(Nc3ccc(OC(F)(F)F)cc3)ncn2)c1,Potency,[1],15.1 µM (active)
same,Potency,[2],20.5 µM (active) and 14.8 µM (active)
same,Potency,[3],23 µM (active) and 13.2 µM (active)
O=C(CCCCCCC(=O)Nc1ccccc1)NO,Potency,[1],inactive
same,Potency,[2],94.4 nM (active) and 1.63 µM (active) and 662 nM (active)
same,Potency,[3],106 nM (active) and 649 nM (active) and 833 nM (active)
CC(C)(C)Cn1c(N)nc2ccc(-c3[nH]c(C(C)(C)C)nc3-c3ccc(F)cc3)nc21,Potency,[1],5.35 µM (active)
same,Potency,[4],17.8 µM (active)
same,Potency,[2],2.9 µM (active) and 16.6 µM (active)
same,Potency,[3],2.58 µM (active) and 16.6 µM (active)
CC(C)(Cc1ccc2ccccc2c1)NC[C@@H](O)COc1cccc(Cl)c1C#N,Potency,[1],2.68 µM (active)
same,Potency,[2],4.68 µM (active)
COc1cc2ncnc(Nc3ccc(F)c(Cl)c3)c2cc1OCCCN1CCOCC1,Potency,[1],inactive
same,Potency,[4],7.58 µM (active)
same,Potency,[2],23.7 µM (active) and 20.6 µM (active) and inactive
same,Potency,[3],10.6 µM (active) and 11.5 µM (active)
same,activity,[5],-74.8%
C[N+](C)(C)CC(=O)O,Potency,[1],inactive
same,Potency,[2],inactive
same,Potency,[3],inactive
Cc1cccc(Nc2nc(-c3ccncc3)cs2)c1,Potency,[1],0.268 µM (active)
same,Potency,[4],2.82 µM (active)
same,Potency,[2],10.3 µM (active) and 11.8 µM (active)
same,Potency,[3],10.3 µM (active) and 13.2 µM (active)
same,activity,[5],-88.1%
Cc1ccc(Nc2cc(-c3cccc(N4C(=O)c5ccccc5C4=O)c3)ncn2)cc1NS(C)(=O)=O,Potency,[1],1.07 µM (active)
same,Potency,[2],16.6 µM (active)
same,Potency,[3],18.6 µM (active)
CCOc1ccc(Nc2nc(-c3c(C)nc4ccccn34)cs2)cc1,Potency,[1],13.5 µM (active)
same,Potency,[4],inactive
same,Potency,[2],0.183 µM (active)
same,Potency,[3],183 nM (active) and inactive
c1ccc2c(-c3cnn4cc(-c5ccc(N6CCNCC6)cc5)cnc34)ccnc2c1,Potency,[1],inactive
same,Potency,[2],2.63 µM (active)
same,Potency,[3],2.09 µM (active)
Cc1c(NC(=O)c2ccc(C(C)(C)C)cc2)cccc1-c1cn(C)c(=O)c(Nc2ccc(C(=O)N3CCOCC3)cc2)n1,Potency,[1],2.13 µM (active)
same,Potency,[2],inactive
Cc1cnc(C(=O)O)c[n+]1[O-],Potency,[1],inactive
same,Potency,[2],inactive
same,Potency,[3],inactive
CC1(C)Cc2c(sc(NC(=S)NC(=O)c3ccccc3)c2C(=O)O)CO1,Potency,[1],19 µM (active)
same,Potency,[2],inactive
COc1ccc2cc(-c3nc(-c4ccc(S(C)=O)cc4)[nH]c3-c3ccncc3)ccc2c1 (stereo not given),Potency,[1],3.38 µM (active)
same,Potency,[2],23.5 µM (active) and 20.5 µM (active)
Cc1nc(N)sc1-c1ccnc(Nc2ccc(N3CCOCC3)cc2)n1,Potency,[1],6.01 µM (active)
same,Potency,[2],409 nM (active) and 590 nM (active)
same,Potency,[3],459 nM (active) and 468 nM (active)
O=C(O)c1cc(O)c2c(c1)C(=O)c1cccc(O)c1C2=O,Potency,[2],inactive
COc1ccc(Cc2nccc3cc(OC)c(OC)cc23)cc1OC,outcome,Papain (Carica papaya),inactive
same,activity,[5],-10.8%
COCCOc1nc(-c2ccc(Cl)c(Cl)c2)n(-c2ccc(NC(=O)CCl)cc2)n1,Potency,[1],4.77 µM (active)
same,Potency,[2],1.48 µM (active)
same,Potency,[3],1.32 µM (active)
CC(=O)c1ccc(S(=O)(=O)NC(=O)NC2CCCCC2)cc1,outcome,Papain (Carica papaya),inactive
same,Potency,[2],inactive
same,Potency,[3],inactive
O=C(Nc1ccccc1-c1cn2c(CN3CCNCC3)csc2n1)c1cnc2ccccc2n1,Potency,[4],33.9 µM (active)
same,Potency,[2],20.5 µM (active) and 7.42 µM (active)
same,activity,[5],-38.1%
COc1ccc(-c2coc3cc(O)cc(O)c3c2=O)cc1,Potency,[2],18.6 µM (active)
Cn1c(N2CCCCS2(=O)=O)nc(C(=O)NCc2ccc(F)cc2)c(O)c1=O,Potency,[1],inactive
same,Potency,[2],inactive
same,Potency,[3],inactive
O=C(CCN1CCN(C(=O)OCc2cc(Cl)cc(Cl)c2)CC1)c1ccc2[nH]c(=O)oc2c1,Potency,[1],7.56 µM (active)
same,Potency,[2],18.6 µM (active)
same,Potency,[3],14.5 µM (active) and 18.6 µM (active)
O=C(O)Cc1cccc2ccccc12,Potency,[1],inactive
same,Potency,[2],inactive
same,Potency,[3],inactive
CCc1ccc(OCc2ccccc2C(=O)Nc2ccc3nc(C)cc(N)c3c2)cc1,Potency,[1],26.8 µM (active)
same,Potency,[2],2.63 µM (active)
same,Potency,[3],2.95 µM (active)
